PubChem BioAssay (EPA / NIEHS)
Results filed as inconclusive are left out. The source holds several records for some structures; these can differ, active in one and inactive in another. The source made the active and inactive calls. The calls were made as follows, unless noted: active = hit-call score of the fitted dose curve at least 0.9, where 1 is the maximum; inconclusive = response in the unintended direction; inactive = score below 0.9.

What was measured:
[1] = ATG_TCF_b_cat_CIS: Attagene CIS-FACTORIAL HepG2 Assay for human T-Cell-Factor with beta-catenin (TCF/b-cat) (AID 2282965; active = hit-call score of the fitted dose curve at least 0.9, where 1 is the maximum; inactive = score below 0.9); settings: HepG2 TCF/beta-catenin cis-reporter transcription, actives raise or lower the signal
Outline: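 Measured: reporter mRNA in HepG2 transiently transfected with cis-promoter reporter units, 24 h after chemical addition. Fitting was bidirectional, DMSO as negative control.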

[2] = ATG_TAL_CIS: Attagene CIS-FACTORIAL HepG2 Assay for human TAL Basal Promoter (AID 2282966; active = hit-call score of the fitted dose curve at least 0.9, where 1 is the maximum; inactive = score below 0.9;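 also: background control endpoint measuring basal TAL promoter reporter mRNA not a specific factor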); settings: HepG2 Attagene cis-factorial TAL promoter reporter; actives raise or lower the signal
Outline: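 In this cell-based multiplex, HepG2 liver cells bearing cis-promoter reporter constructs are dosed for 24 hours. Total RNA is reverse-transcribed and amplified, labelled fragments are sized by capillary electrophoresis, and signal changes are fitted bidirectionally versus DMSO.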

[3] = ATG_TGFb_CIS: Attagene CIS-FACTORIAL HepG2 Assay for human Transforming Growth Factor (TGF) (AID 2282967; active = hit-call score of the fitted dose curve at least 0.9, where 1 is the maximum; inactive = score below 0.9); settings: HepG2 Attagene CIS TGFb reporter, mRNA transcription; actives raise or lower the signal
Outline: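 HepG2 cells transiently transfected with cis-promoter-driven multiple reporter units measure endogenous TF activity; reporter mRNA quantified at 24 h by RT-PCR, FAM labeling, HpaI digestion and capillary electrophoresis. Bidirectional fit vs DMSO.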

[4] = ATG_VDRE_CIS: Attagene CIS-FACTORIAL HepG2 Assay for human Vitamin D Receptor Element (VDRE) (AID 2282968; active = hit-call score of the fitted dose curve at least 0.9, where 1 is the maximum; inactive = score below 0.9); settings: HepG2 VDRE cis-reporter transcription, actives raise or lower the signal
Outline: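 In transiently transfected HepG2 liver cells, gain or loss of reporter mRNA after 24 h exposure is scored relative to DMSO, using fluorescence detection by capillary electrophoresis of RT-PCR products.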

[5] = molecular target: Estrogen receptor (Homo sapiens) (UniProt P03372); assay: ATG_ERa_TRANS: Attagene TRANS-FACTORIAL HepG2 Assay for human Estrogen Receptor alpha (ERa) (AID 2282970); settings: HepG2 Attagene TRANS ERa GAL4 reporter, mRNA
Outline: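 After 24 h of compound treatment, RNA from HepG2 cells bearing transfected GAL4-UAS reporter constructs is converted to cDNA, amplified and fluorescently labelled. Capillary electrophoresis resolves the ERa-linked reporter; DMSO serves as negative control.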

[6] = molecular target: X-box-binding protein 1 (Homo sapiens) (UniProt P17861); assay: ATG_Xbp1_CIS: Attagene CIS-FACTORIAL HepG2 Assay for human X-box Binding Protein 1 (XBP1) (AID 2282972; active = hit-call score of the fitted dose curve at least 0.9, where 1 is the maximum; inactive = score below 0.9); settings: HepG2 XBP1 cis-element reporter, Attagene multiplex; actives raise or lower the signal
Sequence of X-box-binding protein 1 (Homo sapiens) (P17861 whole entry, looked up): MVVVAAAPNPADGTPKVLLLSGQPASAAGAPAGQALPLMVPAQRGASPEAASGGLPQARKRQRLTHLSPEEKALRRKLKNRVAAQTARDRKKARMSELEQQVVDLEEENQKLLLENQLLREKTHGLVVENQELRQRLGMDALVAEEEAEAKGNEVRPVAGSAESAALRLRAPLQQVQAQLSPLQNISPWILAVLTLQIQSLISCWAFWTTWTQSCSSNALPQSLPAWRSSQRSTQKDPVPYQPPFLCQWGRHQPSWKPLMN
Outline: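 HepG2 cells transiently transfected with cis-regulated multiple reporter transcription units; endogenous transcription factor activity measured 24 hours after chemical dosing. Reporter mRNA quantified by RT-PCR, 6-FAM primer extension, HpaI digestion and capillary electrophoresis; bidirectional fitting versus DMSO.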

[7] = molecular target: Glucocorticoid receptor (Homo sapiens) (UniProt P04150); assay: ATG_GR_TRANS: Attagene TRANS-FACTORIAL HepG2 Assay for human Glucocorticoid Receptor (GR) (AID 2282978); settings: HepG2 Attagene TRANS GR reporter, mRNA transcription;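 also: activators score as hits since higher reporter transcript over DMSO is fitted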
Outline: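 After 24 h incubation with test chemical, transfected HepG2 cells were lysed for RNA; reporter cDNA was amplified, FAM-labelled, HpaI-digested and sized on a capillary analyser. Signal gain relative to DMSO was scored.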

[8] = molecular target: Oxysterols receptor LXR-alpha (Homo sapiens) (UniProt Q13133); assay: ATG_LXRa_TRANS: Attagene TRANS-FACTORIAL HepG2 Assay for human Liver X Receptor alpha (LXRa) (AID 2282980); settings: HepG2 Attagene TRANS reporter, LXRa transactivation
Sequence of Oxysterols receptor LXR-alpha (Homo sapiens) (Q13133 whole entry, looked up, the tested form may be a part): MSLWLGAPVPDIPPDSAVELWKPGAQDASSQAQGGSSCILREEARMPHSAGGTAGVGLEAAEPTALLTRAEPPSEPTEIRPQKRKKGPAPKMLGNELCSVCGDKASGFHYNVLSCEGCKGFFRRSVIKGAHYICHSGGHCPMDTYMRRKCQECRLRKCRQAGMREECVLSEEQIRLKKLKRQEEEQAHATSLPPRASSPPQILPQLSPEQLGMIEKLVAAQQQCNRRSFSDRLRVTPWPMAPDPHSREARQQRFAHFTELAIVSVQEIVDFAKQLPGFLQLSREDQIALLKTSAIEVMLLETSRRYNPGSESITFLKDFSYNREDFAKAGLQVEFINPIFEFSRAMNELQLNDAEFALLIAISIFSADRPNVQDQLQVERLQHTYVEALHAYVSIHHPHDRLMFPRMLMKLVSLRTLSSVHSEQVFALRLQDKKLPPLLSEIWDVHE
Outline: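 Read-out: reporter transcript levels by RT-PCR plus capillary electrophoresis, fluorescence intensity. Transiently transfected HepG2, exogenous NR-GAL4 chimera, GAL4-UAS reporters; 24 h compound exposure. Activity = increase over DMSO negative control.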

[9] = molecular target: Oxysterols receptor LXR-beta (Homo sapiens) (UniProt P55055); assay: ATG_LXRb_TRANS: Attagene TRANS-FACTORIAL HepG2 Assay for human Liver X Receptor beta (LXRb) (AID 2282981); settings: HepG2 Attagene TRANS GAL4-LXRb reporter, mRNA
Sequence of Oxysterols receptor LXR-beta (Homo sapiens) (P55055 whole entry, looked up, the tested form may be a part): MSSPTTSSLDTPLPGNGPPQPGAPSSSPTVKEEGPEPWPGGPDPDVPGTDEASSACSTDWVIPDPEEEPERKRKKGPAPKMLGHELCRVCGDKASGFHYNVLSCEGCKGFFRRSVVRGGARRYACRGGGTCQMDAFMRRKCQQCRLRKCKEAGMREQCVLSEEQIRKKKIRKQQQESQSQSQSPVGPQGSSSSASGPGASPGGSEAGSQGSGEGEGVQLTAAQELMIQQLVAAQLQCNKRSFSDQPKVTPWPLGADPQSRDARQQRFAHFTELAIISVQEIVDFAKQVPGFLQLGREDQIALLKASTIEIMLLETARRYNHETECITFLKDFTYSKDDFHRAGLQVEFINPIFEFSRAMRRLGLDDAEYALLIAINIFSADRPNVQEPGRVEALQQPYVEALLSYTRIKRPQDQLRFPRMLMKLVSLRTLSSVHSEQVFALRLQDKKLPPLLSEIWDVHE
Outline: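 Cells: HepG2, transiently transfected with GAL4-UAS reporter units plus LXRb-Gal4 fusion. Treatment: 24 h. Detection: reporter mRNA by RT-PCR, 6-FAM labelling, HpaI digestion, capillary electrophoresis.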

[10] = molecular target: Hepatocyte nuclear factor 4-alpha (Homo sapiens) (UniProt P41235); assay: ATG_HNF4a_TRANS: Attagene TRANS-FACTORIAL HepG2 Assay for human Hepatocyte Nuclear Factor 4 alpha (HNF4a) (AID 2282982); settings: HepG2 HNF4a transactivation reporter, mRNA readout
Sequence of Hepatocyte nuclear factor 4-alpha (Homo sapiens) (P41235 whole entry, looked up): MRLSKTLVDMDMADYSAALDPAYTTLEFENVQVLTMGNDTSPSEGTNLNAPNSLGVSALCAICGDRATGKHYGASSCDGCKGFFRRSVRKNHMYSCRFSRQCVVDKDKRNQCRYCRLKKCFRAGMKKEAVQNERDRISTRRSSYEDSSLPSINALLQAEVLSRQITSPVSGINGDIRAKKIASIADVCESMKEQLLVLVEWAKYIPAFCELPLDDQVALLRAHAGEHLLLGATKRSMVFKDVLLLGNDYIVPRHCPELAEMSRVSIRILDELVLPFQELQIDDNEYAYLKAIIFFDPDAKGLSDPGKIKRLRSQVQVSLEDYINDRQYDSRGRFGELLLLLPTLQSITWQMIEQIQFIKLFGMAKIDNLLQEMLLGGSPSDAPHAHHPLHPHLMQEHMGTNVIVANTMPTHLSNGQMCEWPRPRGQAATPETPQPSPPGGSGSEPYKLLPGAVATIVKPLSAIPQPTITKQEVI
Outline: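 Transfected HepG2 reporter cells are dosed for 24 h; reporter RNA is reverse-transcribed, amplified, fluorescently labelled and HpaI-digested before CE sizing. Positive-direction fit against DMSO.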

[11] = ATG_M_32_TRANS: Attagene TRANS-FACTORIAL HepG2 Assay for M32 Transcription Factor (Internal Marker) (AID 2282984); settings: HepG2 Attagene TRANS M32 internal marker reporter;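 also: transcript level of a background control reporter unit measured by RT-PCR and capillary electrophoresis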
Outline: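 Using transiently transfected HepG2 cells exposed to test chemicals for 24 h, reporter transcripts are converted to labelled cDNA fragments and quantified by capillary electrophoresis. DMSO defines the activity baseline.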

[12] = molecular target: Nuclear receptor subfamily 4 group A member 2 (Homo sapiens) (UniProt P43354); assay: ATG_NURR1_TRANS: Attagene TRANS-FACTORIAL HepG2 Assay for human Nuclear Receptor Related Protein 1 (NURR1) (AID 2282985); settings: HepG2 Attagene TRANS reporter, mRNA readout
Sequence of Nuclear receptor subfamily 4 group A member 2 (Homo sapiens) (P43354 whole entry, looked up): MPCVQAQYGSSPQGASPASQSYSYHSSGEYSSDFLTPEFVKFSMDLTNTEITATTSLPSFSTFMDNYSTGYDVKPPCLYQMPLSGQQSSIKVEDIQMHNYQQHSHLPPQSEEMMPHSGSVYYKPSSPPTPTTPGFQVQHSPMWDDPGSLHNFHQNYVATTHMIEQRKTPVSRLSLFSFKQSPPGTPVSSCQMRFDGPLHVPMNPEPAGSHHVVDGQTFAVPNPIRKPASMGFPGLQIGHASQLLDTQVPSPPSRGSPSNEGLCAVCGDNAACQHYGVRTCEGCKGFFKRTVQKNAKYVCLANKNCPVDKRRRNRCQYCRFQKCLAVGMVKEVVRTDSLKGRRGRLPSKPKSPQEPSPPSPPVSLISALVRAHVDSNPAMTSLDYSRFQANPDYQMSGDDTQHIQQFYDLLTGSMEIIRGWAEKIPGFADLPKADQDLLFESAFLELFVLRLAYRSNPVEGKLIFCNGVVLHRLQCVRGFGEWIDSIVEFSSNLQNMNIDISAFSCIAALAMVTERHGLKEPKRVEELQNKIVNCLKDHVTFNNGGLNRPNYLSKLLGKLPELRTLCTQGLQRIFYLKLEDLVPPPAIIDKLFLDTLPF
Outline: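 Cells: HepG2, transiently transfected. Exposure: 24 h. Detection: fluorescence of labelled RT-PCR products separated by capillary electrophoresis; upward fit versus DMSO.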

[13] = molecular target: Nuclear receptor subfamily 1 group I member 3 (Homo sapiens) (UniProt Q14994); assay: ATG_CAR_TRANS: Attagene TRANS-FACTORIAL HepG2 Assay for human Constitutive Androstane Receptor (CAR) (AID 2282969); settings: HepG2 Attagene TRANS-FACTORIAL CAR reporter;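 also: activators raise reporter mRNA above DMSO so AC50 marks induction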
Sequence of Nuclear receptor subfamily 1 group I member 3 (Homo sapiens) (Q14994 whole entry, looked up, the tested form may be a part): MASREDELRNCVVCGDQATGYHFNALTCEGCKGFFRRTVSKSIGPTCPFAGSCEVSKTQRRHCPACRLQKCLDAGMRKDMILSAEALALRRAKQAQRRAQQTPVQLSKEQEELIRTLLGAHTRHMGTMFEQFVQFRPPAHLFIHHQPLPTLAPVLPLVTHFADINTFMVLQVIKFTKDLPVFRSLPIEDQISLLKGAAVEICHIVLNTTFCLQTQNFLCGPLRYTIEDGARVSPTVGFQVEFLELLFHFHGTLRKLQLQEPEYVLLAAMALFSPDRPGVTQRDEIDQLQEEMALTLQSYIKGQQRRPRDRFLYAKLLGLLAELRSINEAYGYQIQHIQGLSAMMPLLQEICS
Outline: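 Readout is reporter mRNA induction, quantified by fluorescent primer extension and capillary electrophoresis after RT-PCR. Cells were HepG2 transiently carrying chimeric NR-Gal4 constructs with GAL4-UAS reporters, treated for 24 h; activity scored upward from DMSO.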

[14] = ATG_M_06_TRANS: Attagene TRANS-FACTORIAL HepG2 Assay for M06 Transcription Factor (Internal Marker) (AID 2282983); settings: HepG2 Attagene TRANS M06 internal marker reporter
Outline: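 After a 24 h chemical treatment of transfected HepG2, RNA underwent DNase I treatment, reverse transcription and reporter-specific PCR; labelled, HpaI-digested products were sized by capillary electrophoresis. Signal increase relative to DMSO defined activity.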

[15] = molecular target: Steroid hormone receptor ERR1 (Homo sapiens) (UniProt P11474); assay: ATG_ERRa_TRANS: Attagene TRANS-FACTORIAL HepG2 Assay for human Estrogen-Related Receptor alpha (ERRa) (AID 2282971); settings: HepG2 Attagene TRANS reporter, ERRa transactivation
Sequence of Steroid hormone receptor ERR1 (Homo sapiens) (P11474 whole entry, looked up, the tested form may be a part): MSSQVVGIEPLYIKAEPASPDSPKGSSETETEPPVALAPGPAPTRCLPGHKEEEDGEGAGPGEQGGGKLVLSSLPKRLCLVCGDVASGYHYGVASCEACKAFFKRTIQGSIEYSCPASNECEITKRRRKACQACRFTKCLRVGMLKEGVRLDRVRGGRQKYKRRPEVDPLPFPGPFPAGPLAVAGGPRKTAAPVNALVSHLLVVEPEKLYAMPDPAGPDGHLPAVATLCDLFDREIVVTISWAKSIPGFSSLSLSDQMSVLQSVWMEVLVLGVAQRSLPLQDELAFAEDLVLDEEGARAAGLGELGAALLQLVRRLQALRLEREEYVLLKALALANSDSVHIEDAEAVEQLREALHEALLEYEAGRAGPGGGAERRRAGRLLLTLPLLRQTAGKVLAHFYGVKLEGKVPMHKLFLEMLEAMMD
Outline: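 Transfected HepG2, 24 h dosing, ERRa-Gal4 chimera driving GAL4-UAS reporter. Readout: reporter mRNA via RT-PCR plus capillary electrophoresis (fluorescence). Positive direction vs DMSO control.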

[16] = ATG_M_19_TRANS: Attagene TRANS-FACTORIAL HepG2 Assay for M19 Transcription Factor (Internal Marker) (AID 2282974); settings: HepG2 Attagene TRANS-FACTORIAL M19 internal marker reporter
Outline: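 Transfected HepG2 (GAL4-UAS MRTUs), 24 h compound, TriZol RNA, DNase-treated RT, reporter PCR, FAM label, HpaI digest, CE fluorescence; gain vs DMSO.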

[17] = ATG_GAL4_TRANS: Attagene TRANS-FACTORIAL HepG2 Assay for GAL4 (Internal Marker) (AID 2282976); settings: HepG2 Attagene TRANS GAL4 internal marker reporter
Outline: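 RT-PCR/capillary electrophoresis readout of reporter mRNA. HepG2, transient MRTU transfection (GAL4-UAS reporters), 24 h compound exposure. Background-control endpoint, positive direction vs DMSO baseline.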

[18] = molecular target: Estrogen-related receptor gamma (Homo sapiens) (UniProt P62508); assay: ATG_ERRg_TRANS: Attagene TRANS-FACTORIAL HepG2 Assay for human Estrogen-Related Receptor gamma (ERRg) (AID 2282977); settings: HepG2 Attagene TRANS reporter, ERRg transactivation;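 also: hits increase reporter signal over DMSO so potencies reflect activators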
Sequence of Estrogen-related receptor gamma (Homo sapiens) (P62508 whole entry, looked up, the tested form may be a part): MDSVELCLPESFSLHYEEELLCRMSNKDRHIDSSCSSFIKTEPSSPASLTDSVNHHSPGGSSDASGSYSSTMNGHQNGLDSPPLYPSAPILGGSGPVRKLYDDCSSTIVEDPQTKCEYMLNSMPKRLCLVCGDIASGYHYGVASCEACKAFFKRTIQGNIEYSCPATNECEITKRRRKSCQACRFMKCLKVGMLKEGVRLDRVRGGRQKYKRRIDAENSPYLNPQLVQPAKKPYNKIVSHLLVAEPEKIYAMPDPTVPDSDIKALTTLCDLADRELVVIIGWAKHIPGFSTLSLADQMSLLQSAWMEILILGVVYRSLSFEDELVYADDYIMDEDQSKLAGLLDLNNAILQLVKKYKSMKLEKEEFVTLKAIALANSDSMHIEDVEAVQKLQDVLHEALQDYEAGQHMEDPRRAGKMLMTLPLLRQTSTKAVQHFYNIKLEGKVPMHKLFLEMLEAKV
Outline: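 Transient HepG2 transfectants, 24 h compound exposure, GAL4-UAS reporter mRNA by RT-PCR/6-FAM labelling/capillary electrophoresis; positive direction vs DMSO.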

[19] = molecular target: Bile acid receptor (Homo sapiens) (UniProt Q96RI1); assay: ATG_FXR_TRANS: Attagene TRANS-FACTORIAL HepG2 Assay for Farnesoid X Receptor (FXR) (AID 2282979); settings: HepG2 Attagene TRANS FXR-GAL4 reporter transcription;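 also: hits raise reporter mRNA above DMSO so AC50 marks FXR activation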
Sequence of Bile acid receptor (Homo sapiens) (Q96RI1 whole entry, looked up, the tested form may be a part): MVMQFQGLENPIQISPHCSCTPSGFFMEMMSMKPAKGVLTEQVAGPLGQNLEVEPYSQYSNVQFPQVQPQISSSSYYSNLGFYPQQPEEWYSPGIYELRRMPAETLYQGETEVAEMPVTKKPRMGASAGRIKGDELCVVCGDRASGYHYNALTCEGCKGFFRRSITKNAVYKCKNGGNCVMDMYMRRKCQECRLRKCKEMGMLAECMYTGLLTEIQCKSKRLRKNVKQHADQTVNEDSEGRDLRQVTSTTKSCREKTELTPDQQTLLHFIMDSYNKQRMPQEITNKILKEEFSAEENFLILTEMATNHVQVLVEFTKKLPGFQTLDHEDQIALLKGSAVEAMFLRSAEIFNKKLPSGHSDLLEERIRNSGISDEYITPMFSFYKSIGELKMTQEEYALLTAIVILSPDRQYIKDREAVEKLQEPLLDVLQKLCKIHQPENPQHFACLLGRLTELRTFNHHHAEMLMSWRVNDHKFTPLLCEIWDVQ
Outline: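 Read-out: fluorescent reporter transcripts quantified by capillary electrophoresis after RT-PCR of total RNA. Source cells were HepG2 transiently carrying chimeric NR-GAL4 plus GAL4-UAS reporter units, dosed 24 h. Activity fitted upward relative to DMSO baseline.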

[20] = molecular target: Transcriptional activator Myb (Homo sapiens) (UniProt P10242); assay: ATG_Myb_CIS: Attagene CIS-FACTORIAL HepG2 Assay for human Myeloblastosis (Myb) Proto-Oncogene Transcription Factor (AID 2282986; active = hit-call score of the fitted dose curve at least 0.9, where 1 is the maximum; inactive = score below 0.9); settings: HepG2 Attagene CIS-FACTORIAL Myb reporter transcription; actives raise or lower the signal
Sequence of Transcriptional activator Myb (Homo sapiens) (P10242 whole entry, looked up): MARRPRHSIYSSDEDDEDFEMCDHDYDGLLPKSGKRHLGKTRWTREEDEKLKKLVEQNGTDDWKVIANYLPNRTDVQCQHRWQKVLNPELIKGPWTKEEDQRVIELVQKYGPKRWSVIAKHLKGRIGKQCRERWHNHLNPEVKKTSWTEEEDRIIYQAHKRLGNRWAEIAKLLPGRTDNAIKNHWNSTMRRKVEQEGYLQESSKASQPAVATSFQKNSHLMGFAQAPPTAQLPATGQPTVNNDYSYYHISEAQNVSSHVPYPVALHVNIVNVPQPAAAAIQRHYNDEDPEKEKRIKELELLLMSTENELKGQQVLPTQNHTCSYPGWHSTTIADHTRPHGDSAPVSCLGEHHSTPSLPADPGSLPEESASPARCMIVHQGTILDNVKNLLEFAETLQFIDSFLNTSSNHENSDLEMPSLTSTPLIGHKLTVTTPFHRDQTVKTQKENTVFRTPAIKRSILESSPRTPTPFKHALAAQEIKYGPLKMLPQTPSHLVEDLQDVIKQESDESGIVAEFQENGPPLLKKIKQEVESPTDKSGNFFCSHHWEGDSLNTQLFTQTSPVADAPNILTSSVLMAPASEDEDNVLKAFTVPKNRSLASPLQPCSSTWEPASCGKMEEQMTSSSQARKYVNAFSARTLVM
Outline: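 After 24 h of compound dosing, total RNA from transfected HepG2 cells is reverse-transcribed and the reporter sequences amplified, labeled and separated by capillary electrophoresis. Values come from bidirectional fitting against DMSO.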

Measured: AC50

Cc1c(F)c(F)c(COC(=O)C2C(/C=C(\Cl)C(F)(F)F)C2(C)C)c(F)c1F (stereo not given)
active: [4] 18 µM | [5] 50 µM
inactive: [1] | [2] | [3] | [6] | [7] | [8] | [9] | [10] | [11] | [12]

CCOc1cc(Oc2ccc(C(F)(F)F)cc2Cl)ccc1[N+](=O)[O-]
active: [6] 13.1 µM
inactive: [1] | [2] | [3] | [13] | [5] | [14]

CCNc1nc(Cl)nc(NC(C)C)n1
inactive: [1] | [2] | [3] | [4] | [5] | [15] | [6] | [16] | [17] | [18] | [7] | [8] | [9] | [10] | [14] | [11]

COc1nc(NC(C)C)nc(NC(C)C)n1
inactive: [1] | [2] | [3] | [4] | [5] | [15] | [6] | [16] | [18] | [7] | [19] | [8] | [9] | [10] | [14] | [11] | [12]

COC(=O)C(C)Oc1ccc(Oc2ccc(Cl)cc2Cl)cc1 (stereo not given)
inactive: [1] | [2] | [3] | [4] | [13] | [15] | [6] | [16] | [18] | [7] | [19] | [8] | [9] | [10] | [14] | [11] | [12]

COc1cnc(OC)n2nc(NS(=O)(=O)c3c(OCC(F)F)cccc3C(F)(F)F)nc12
inactive: [1] | [2] | [3] | [13] | [5] | [15] | [6] | [16] | [17] | [7] | [8] | [9] | [10] | [14] | [12] | [20]

Cc1ccc(-c2c(Cl)nc(C#N)n2S(=O)(=O)N(C)C)cc1
active: [4] 11.9 µM | [6] 8.26 µM
inactive: [1] | [2] | [3] | [5] | [7] | [8] | [9] | [14]

CCOC(=O)C(Cl)Cc1cc(-n2nc(C)n(C(F)F)c2=O)c(F)cc1Cl (stereo not given)
inactive: [1] | [2] | [3] | [4] | [13] | [5] | [6] | [7] | [8] | [9] | [14] | [11] | [20]

CO/C=C(/C(=O)OC)c1ccccc1Oc1cc(Oc2ccccc2C#N)ncn1
active: [12] 71.2 µM
inactive: [1] | [2] | [3] | [13] | [5] | [15] | [6] | [16] | [17] | [18] | [7] | [8] | [9] | [10] | [14] | [11] | [12]

O=C(O)COc1nc(Cl)c(Cl)cc1Cl
inactive: [1] | [2] | [3] | [4] | [5] | [6] | [10] | [14] | [12]

CC(Oc1ccc(Cl)cc1Cl)C(=O)O (stereo not given)
inactive: [1] | [2] | [3] | [4] | [6] | [16] | [7] | [9] | [10] | [20]

CCNc1nc(Cl)nc(NCC)n1
inactive: [1] | [2] | [3] | [4] | [13] | [15] | [6] | [16] | [18] | [7] | [8] | [9] | [14] | [11]

CNC(=O)ON=CC(C)(C)SC
inactive: [1] | [2] | [3] | [5] | [15] | [6] | [16] | [17] | [18] | [7] | [19] | [8] | [9] | [10] | [14] | [11] | [12]

CC1=C(C(=O)Nc2ccccc2)SCCO1
inactive: [1] | [2] | [3] | [4] | [5] | [15] | [6] | [18] | [19] | [9] | [14] | [11] | [20]
